Screening data deposited in PubChem by National Center for Advancing Translational Sciences (NCATS).
SARS PLP yeast: blocks SARS-CoV papain-like protease in a yeast assay. AID 485353. S. cerevisiae expressing SARS-CoV PLpro, growth rescue. 330,000 compounds, 0.19% hits. Potency, µM (top dose mostly 32.9 µM), without a hit: top-dose activity, positive = growth rescue, actives largely listed as activators; calls by dose curve; note: potency is the fitted concentration of half-maximal effect; 0% is about no effect; nearly all actives have a fitted effect of over 55% in size
FMDV antiviral: blocks foot and mouth disease virus; FMDV antiviral cell-based qHTS; Potency, µM (doses to about 57.9 µM), for the others: top-dose activity change, negative = inhibition, actives largely listed as inhibitors; 410,000 compounds, 1.2% hits; AID 1159524; calls by dose curve; tested in HEK293T cells; note: read-out not given here; potency is the fitted concentration of half-maximal effect; % is set by controls: 0 for no effect and ±100 for the full control effect; nearly all actives have a fitted effect of over 45% in size
MARV entry inh: inhibitors of Marburg virus binding or cell entry; Marburg virus pseudotyped entry inhibition, cell reporter; Potency, µM (titrated, usually from 37.8 µM), inactives show top-dose activity change, negative = inhibition, hits mostly inhibitors; 300,000 compounds, 1.8% hits; calls by dose curve; tested in HEK293 cells; note: potency is the fitted concentration of half-maximal effect; % is set by controls: 0 for no effect and ±100 for the full control effect
Lassa entry inh: Lassa virus entry inhibition; Potency, µM (highest dose often 37.9 µM), inactives show top-dose activity change, negative = inhibition, actives largely listed as inhibitors; 300,000 compounds, 1.2% hits; Lassa virus pseudotype entry inhibition, cell reporter; calls by dose curve; tested in HEK293 cells; note: potency is the fitted concentration of half-maximal effect; % is set by controls: 0 for no effect and ±100 for the full control effect; nearly all actives have a fitted effect of over 50% in size
HCMV antiviral: blocks human cytomegalovirus replication | HFF cells, HCMV-luciferase reporter, 72 h; active compounds read low | activity change, negative = inhibition, % at 57.5 µM | 410,000 compounds, 4.5% hits | AID 1259415; in the data active = activity change below about -60%; inconclusive = no clear call, values can overlap the other calls; inactive = above about -39%; note: % is set by controls: 0 for no effect and ±100 for the full control effect
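Screen run at 2 compound doses on HFFs infected with reporter HCMV, MOI 1 PFU/cell. Luciferase activity from cell lysates at 72 h post infection gave inhibition relative to buffer-only and Salinomycin wells.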
HCV inhibitor: blocks hepatitis C virus; Potency, µM (titrated, usually from 41.8 µM), for inactives: top-dose activity change, negative = inhibition, usual class: inhibitors; 340,000 compounds, 3.4% hits; Huh7.5.1 HCVcc-Cre infection, luciferase reporter, 44 h; AID 651820; active = well fitted inhibition curve with a large enough effect; inconclusive = small, poorly fitted or top-dose-only effect, or another doubt; inactive = no such curve, though single readings can be large or run the other way; note: potency is the fitted concentration of half-maximal effect; % is set by controls: 0 for no effect and ±100 for the full control effect
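Cells seeded at 1,000/well and cultured 4 h, then compounds added followed by HCVcc-Cre virus (~0.5 moi). After 44 h further culture, luciferase substrate was added, plates held 15 min at room temperature, and luminescence read for 15 sec.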
* hit, by the source's call; ? = inconclusive; . = no result given; + = active, no number; ! = not confirmed by another sample; [ ] = another dose, or the depositor's remark. Rows were chosen to be rich in hits. Some 8% of all compounds tested hit in one or more screens of this group.

SMILES	SARS PLP yeast	FMDV antiviral	MARV entry inh	Lassa entry inh	HCMV antiviral	HCV inhibitor
O=c1oc2ccccc2cc1-c1cn2cc(Cc3ccccc3F)sc2n1	.	37%	?	-1%[46.1 µM]	97	.
CCN(CC)c1ccc(NC(=O)COc2ccc(-n3cnnn3)cc2)cc1	-2%	0%	-20%[46.1 µM]	-3%[46.1 µM]	-21	22µM*
C[N+](C)(C)CC/C=C1/c2ccccc2CSc2ccccc21	15%	-5%	3%	23%	11	-16%
CC(=O)c1ccccc1-c1ccc2c(c1)CC(CNC(=O)c1cc(C)on1)O2 (stereo not drawn)	.	-26%	.	.	.	.
NNC(=O)c1nc(-c2ccccc2)cc(-c2ccccc2)n1	0%	-4%	.	.	-63*	14%
CC(C)Oc1ccc(Br)cc1C(=O)N/N=C/c1c[nH]c2ccccc12	-4%	-9%	?	-13%[46.1 µM]	-29	10µM*
Cc1cc2cc3c(cc2nc1SCC(=O)N1CCCC1)OCCO3	1%	3%	?	-7%	-61*	-27%
COc1ccccc1/C=C/C(=O)c1ccc(NC(C)=O)cc1	-45%	?	13µM*	11µM*	-102*	?
CCS(=O)(=O)N1CC2(CN(C(=O)Cc3ccccn3)[C@@H](CO)c3[nH]c4cc(OC)ccc4c32)C1	.	.	.	.	2	.
COc1ccc(N(CC(=O)Nc2ccc3c(c2)OCO3)S(=O)(=O)c2ccc(F)cc2)cc1	20%	24%	-7%	-9%	-76*	?
Nc1ccc(Br)c2cccnc12	0%	-7%	?	-1%	-26	?
CC(=O)N1N=C(c2cccc([N+](=O)[O-])c2)OC1c1ccc(Cl)cc1Cl (stereo not drawn)	-10%	?	-25%	-20%	30	10µM*
COc1cccc(/C=N/n2c(-c3ccco3)nc3ccccc3c2=O)c1	-22%	?	5%	-17%	-64*	?
O=C(Nc1ccc([N+](=O)[O-])cn1)c1cc(-c2cccc(Cl)c2)nc2ccccc12	7%	-22%	-9%	12%	18	2%
Cc1ccc(C(=O)NCCSc2c(C)[nH]c3ccccc23)cc1[N+](=O)[O-]	-20%	35µM*	9%	?	11	11µM*
Cc1ccc(C)c(NC(=O)CSc2nc(C)cs2)c1	3%	-3%	.	.	-5	13%
Fc1ccc(CSc2nnc(-c3cccnc3)o2)cc1	-1%	33%	.	.	0	10%
CC(C)(C)c1csc(NC(=O)c2ccc(Cl)s2)n1	-12%	-40%	?	?	?	8.9µM*
COc1ccc(Cn2c(SCc3ccc(C(=O)NC4CCCCC4)cc3)nc3cccnc32)cc1	.	?	.	?	2	.
CCSc1ccccc1C(=O)N1CCN(c2ccc([N+](=O)[O-])cc2)CC1	-1%	?	?	?	-30	10µM*
Cc1cc2c(cc1S(=O)(=O)Nc1cccc(C(F)(F)F)c1)OCCN2C	.	47%	.	?	37	.
COc1ccc(OC)c(NC(=O)c2cc3c(Cl)nc4ccccc4c3s2)c1	9%	-13%	1%	6%	-18	-26%
O=C(c1ccc2c(=O)n3c(nc2c1)CCCCC3)N1CCN(C(c2ccccc2)c2ccccc2)CC1	-2%	-21%	?	16µM*	-65*	?
Cc1ccc(Cn2c(CN3CCC(C(=O)NCc4cccnc4)CC3)cc3ccccc32)cc1	.	?	.	-22%[46.1 µM]	3	.
CCOC(=O)CSc1nc2ccc(NC(=O)c3ccccc3F)cc2s1	.	0%	0%[46.1 µM]	?	10	.
SMILES	SARS PLP yeast	FMDV antiviral	MARV entry inh	Lassa entry inh	HCMV antiviral	HCV inhibitor
Cc1cc(Nc2cccc(O)c2)c2cccc(Br)c2n1	.	-23%	1%[46.1 µM]	18%[46.1 µM]	-39	.
CC(=O)c1sc(N)c(C(=O)OC(C)C)c1C	-10%	14%	-15%	?	127	14µM*
O=C(NCc1ccccc1)C1=C[C@H](C2CCCCC2)C[C@H](OCc2ccc(CO)cc2)O1	1%	-4%	.	.	-84*	14%
C=CCn1c(SCC(=O)c2ccc(O)c(O)c2)nnc1-c1cccc(C)c1	1%	0%	.	.	-17	?
CN(Cc1ccon1)C(=O)c1cnn(-c2nccc(-c3ccc4c(c3)OCO4)n2)c1C1CC1	.	40%	.	.	.	.
C/C(=N\Nc1ccc2nncn2n1)c1ccco1	0%	25%	?	-1%	60	-9%
CCc1cccc(N=c2c([N+](=O)[O-])nn(-c3ccc4c(c3)OCCO4)n2O)c1	-3%	?	?	?	-67*	10µM*
O=C(Cn1cccn1)N1CCCC(N2CCN(c3cccc(C(F)(F)F)c3)CC2)C1 (stereo not drawn)	-9%	1%	-17%	4%	-3	.
COc1cccc(CNc2nc3cc(-c4ccccc4CO)sc3c(=O)n2C)c1	.	-2%	.	.	7	.
CCC(CC)C(=O)Nc1nc(-c2ccc3c(c2)CCN3C(=O)C2CC2)c(C)s1	-12%	11µM*	?	11µM*	-102*	?
Cc1cccc(C(=O)Nc2cc(OCc3cccc(F)c3)c(Cl)cc2Cl)c1	2%	8%	24%	0%	-12	-25%
Cc1nc2nc(SCC(=O)NCCCN3CCCCCC3)nn2c(C)c1Cc1ccccc1Cl	-1%	4%	.	.	+	?
C#CCCC[C@@H]1OC(=O)CNC(=O)C([C@@H](C)CC)NC(=O)[C@@H]2CCCN2C(=O)C([C@@H](C)CC)OC(=O)[C@H](Cc2ccccc2)N(C)C(=O)[C@H](C(C)C)NC(=O)C1(C)C (stereo partly drawn)	.	-24%	.	.	?	.
COc1ccc(N2CCN(C(=O)c3ccc(C)c(NC(=O)C4=C(C)OCCS4)c3)CC2)cc1	-4%	-10%	.	.	-17	5%
C=CCc1cccc2cc(-c3nc4ccc(C(=O)O)cc4[nH]3)c(=O)oc12	.	16µM*	.	1%[46.1 µM]	57	.
COC(=O)c1ccccc1NC(=O)c1ccc2c(c1)OCCO2	-7%	19%	2%[46.1 µM]	-3%	45	10µM*
C=CCNc1ncnc2c1[nH]c1ccccc12	-2%	?	-24%	-13%	-9	11µM*
CCC(CC)C(=O)Nc1cccc(C(=O)Nc2ccc3c(c2)OCO3)c1	2%	41%	19%	0%	-38	7.9µM*
CCN(C(=O)COC(=O)c1cc(-c2ccc(C)o2)nc2ccccc12)C1CCS(=O)(=O)C1 (stereo not drawn)	-1%	16%	-15%[46.1 µM]	?	-5	-28%
O=C(NC1CCCC1)C(c1ccncc1)N(Cc1ccccc1)C(=O)c1ccc(-c2ccccc2)[nH]1 (stereo not drawn)	3%	-3%	?	?	-12	?
O=C(CCS(=O)(=O)c1cc2c(cc1Cl)NC(=O)CO2)NCc1ccccc1	-3%	8%	.	-23%[46.1 µM]	-20	17%
NC(=O)COC(=O)c1ccc(-c2ccc(O)cc2)cc1	1%	0%	.	.	0	4%
CCOC(=O)c1c(N)sc(C(=O)Nc2ccccc2F)c1C	-1%	44%	.	.	97	-6%
Nc1c(N(CCCO)C(=O)CCCN2C(=O)c3cccc4cccc(c34)C2=O)c(=O)[nH]c(=O)n1Cc1ccccc1	.	-15%	6%	0%	-14	4%
